Sampled rows, rich in hits. Any-hit rate of the full collection: about 19%.
HT1080 IDH1KD tx: qHTS for induction of synthetic lethality in tumor cells producing 2HG: qHTS for the HT-1080-IDH1KD cell line | HT-1080 IDH1 knockdown viability, ATP luminescence, 48 h | Potency, µM (highest dose often 46.1 µM), for inactives: at the top dose activity, negative = toxicity, hits mostly cytotoxic | hit rate 2% among 360,000 | AID 686971, 2013;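 note: potency is the fitted concentration of half-maximal effect; 0% = DMSO wells and -100% = cell-free medium wells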
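Using the IDH1-knockdown HT-1080 line run in the same batch and compound series as the NT line, viability after 48 h at 37 °C was determined by CellTiter-Glo luminescence and expressed as % activity.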
DT40 TDP1 CPT: qHTS for Inhibitors of human tyrosyl-DNA phosphodiesterase 1 (TDP1): qHTS in cells in presence of CPT | Potency, µM (top dose mostly 46.2 µM), inactives show at the top dose activity change, negative = growth inhibition, actives largely listed as inhibitors | chicken DT40 Tdp1-/-;hTDP1 cells + 20 nM CPT, ATP luminescence, 48 h | hit rate 12% among 420,000; note: potency is the fitted concentration of half-maximal effect; nearly all actives have a fitted effect of over 55% in size
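Chicken DT40 Tdp1-/- cells complemented with human TDP1, 400 cells/well, exposed to compounds plus 20 nM camptothecin for at least 48 h at 37 C; viability read as ATP content by CellTiter-Glo luminescence.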
IL-1B inflam inh: qHTS for Inhibitors of Inflammasome Signaling: IL-1-beta AlphaLISA Primary Screen. THP-1 LPS/ATP IL-1B secretion, AlphaLISA, 16 h; stronger effect = lower value. hit rate 4.7% among 360,000. activity change, % at 57.5 µM; in the data active = activity change below about -50%; inconclusive = mostly about -30% to -49%
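THP-1 cells pretreated 1 hr with compounds (up to 57.5 uM final), then stimulated with LPS (250 ng/mL final) plus ATP (1.25 mM final); secreted IL-1B measured by AlphaLISA after 16 hr, decreased signal indicating inhibition.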
DT40 TDP1 no CPT: qHTS for Inhibitors of human tyrosyl-DNA phosphodiesterase 1 (TDP1): qHTS in cells in absence of CPT. DT40 Tdp1-/- hTDP1 cells, no CPT, ATP luminescence, 48 h. Potency, µM (top dose mostly 46.2 µM), without a hit: at the highest dose activity change, negative = growth inhibition, actives largely listed as inhibitors. hit rate 15% among 420,000. AID 686978, 2013; note: potency is the fitted concentration of half-maximal effect; nearly all actives have a fitted effect of over 55% in size
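Readout: luminescence from CellTiter-Glo after 30 min in the dark at RT. Cells: DT40 Tdp1-/- with stable hTDP1, 400/well. Exposure: compounds alone, ≥48 hr, 37 °C.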
ELG1 DNA repair: qHTS screen for small molecules that inhibit ELG1-dependent DNA repair in human embryonic kidney (HEK293T) cells expressing luciferase-tagged ELG1; AID 504467, 2011; HEK293T ELG1-luciferase reporter, luminescence, 16 h; DNA damage induced by 5-fluorouridine; Potency, µM (doses to about 46.1 µM), for inactives: top-dose activity change, negative = inhibition, most hits filed as inhibitors; hit rate 2.3% among 330,000; note: potency is the fitted concentration of half-maximal effect; nearly all actives have a fitted effect of over 55% in size
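Step one: seed 2,000 cells per well. Step two: pin-transfer compound or DMSO alongside 5-fluorouridine. Step three: incubate 16 hr, 37 °C, 5% CO2. Step four: add ONE-Glo, wait 30 min, read luminescence.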
HT1080NT lethal: qHTS for induction of synthetic lethality in tumor cells producing 2HG: qHTS for the HT-1080-NT fibrosarcoma cell line | HT-1080-NT fibrosarcoma viability, CellTiter-Glo ATP luminescence, 48 h | Potency, µM (doses to about 46.1 µM), for the others: at the top dose activity, negative = less viability, usual class: cytotoxic | hit rate 1.6% among 360,000 | AID 686970, 2013;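 note: NT is the 2HG producing partner of a matched IDH1 knockdown line; potency is the fitted concentration of half-maximal effect; 0% = DMSO-treated cells and -100% = media-only wells without cells; nearly all actives have a fitted effect of over 55% in size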
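Read-out is CellTiter-Glo luminescence after 10 minutes at room temperature, following 48 hours' compound treatment of HT-1080-NT cells (750 cells/well, RPMI, 5% FBS, 37 degrees C).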
* marks the source's active call; other numbers are inactive results; i = inactive; ? = inconclusive; / = no result shown; [ ] = remark or other dose. Unless noted, calls come from the whole dose curve; as a rule, active = well fitted curve in the direction sought with a large enough effect; inconclusive = small, poorly fitted or top-dose-only effect, or another doubt; inactive = no such curve, though single readings can be large; an effect the other way counts as inactive or inconclusive. Unless noted, % is set by controls: 0 for no effect and ±100 for the full control effect.

SMILES | HT1080 IDH1KD tx | DT40 TDP1 CPT | IL-1B inflam inh | DT40 TDP1 no CPT | ELG1 DNA repair | HT1080NT lethal
COc1ccc(-c2oc3ncnc(NCCN4CCOCC4)c3c2-c2ccc(OC)cc2)cc1 | -1% | ? | 18 | 15µM* | ? | 1%
CCOC(=O)C1(Cc2ccccc2Cl)CCN(C(=O)c2cnccn2)CC1 | 2% | -16% | 0 | ? | ? | 12%
CCOc1ccccc1OCCCC(=O)Nc1cc(S(=O)(=O)N2CCCCC2)ccc1C | 2% | ? | 11 | ? | / | -2%
CCOC(=O)C1C(=O)NC(SCC(=O)Nc2nccs2)=C(C#N)C1c1ccccc1OCC (configuration not stated) | 1% | ? | -6 | 13µM* | -16% | 11%
COc1ccccc1C(=O)N(CCN(C)C)c1nc2cc(C)cc(C)c2s1 | 0% | ? | 0 | 26µM* | 7% | 1%
COc1ccccc1-c1noc(-c2ccc(NCc3ccco3)c([N+](=O)[O-])c2)n1 | / | 12µM* | / | 12µM* | / | /
COc1ccc(N(CC(=O)NCc2ccc3c(c2)OCO3)S(=O)(=O)c2ccc(O)c(C(=O)O)c2)cc1 | 0% | 1% | -7 | -12% | / | -3%
COc1ccc(C)cc1NS(=O)(=O)c1cc(Br)cc2c1N(C(C)=O)C(C)C2 (configuration not stated) | / | ? | / | 18µM* | / | /
O=C(c1cc2c(s1)-c1ccccc1OC2)N1CCc2ccccc2C1 | 6% | 12% | -13 | -7% | ? | 4%
Cc1cc(OCC(=O)NC2CC(C)(C)NC(C)(C)C2)c(C)cc1Br | -24% | ? | i | 13µM* | 2% | -4%
CN1CCC(N(C)S(=O)(=O)c2ccc(Cl)cc2)CC1 | 3% | -1% | 26 | 18% | 8% | 8%
CCN(CC)S(=O)(=O)c1ccc(C)c(NC(=S)N2CCN(C/C=C/c3ccccc3)CC2)c1 | -9% | ? | -7 | 12µM* | 12µM* | -2%
CC(=O)N1CCOc2ccc(S(=O)(=O)N3CCC(C(=O)Nc4ccc(F)cc4)CC3)cc21 | -9% | -20% | 7 | -20% | 0% | -10%
COc1cc(C2C3=C(COC3=O)Oc3cc4c(cc32)OCO4)cc(OC)c1OC (configuration not stated) | ? | 0.18µM* | 29 | 0.15µM* | / | 0.1µM*
CC1CCCN(C(=O)CSc2nnc3n(C4CCCC4)c(=O)c4ccccc4n23)C1 (configuration not stated) | 6% | 23µM* | -2 | 16µM* | 9.2µM* | 2%
COc1ccc(/C=C/C(=O)Nc2ccc(-n3nncc3-c3ccccc3)cc2)cc1OC | -9% | 21µM* | 4 | 8.2µM* | 15µM* | -1%
CCCCC(=O)NC(c1ccccc1Cl)c1ccc2cccnc2c1O (configuration not stated) | ? | 8.2µM* | 121 | 6.5µM* | 3.3µM* | ?
FC(F)(F)c1ccc(/C=N/N2CCN(Cc3ccccc3)CC2)cc1 | -23% | 5% | -60* | -22% | -3% | -16%
CC(C)C[C@H]1CN([C@@H](Cc2ccccc2)CN2CCC[C@H]2CN2C(=O)C(=O)NC[C@@H]2Cc2ccc(O)cc2)C(=O)C(=O)N1CC1CCCCCC1 | ? | ? | -89* | 16µM* | / | ?
O=C(CSc1nc2ccccc2c(=O)n1-c1ccc(F)cc1F)Nc1ccc(N2CCOCC2)cc1 | -2% | 23µM* | -6 | 21µM* | -15% | -2%
COc1ccccc1CNc1nc(NCc2ccc(C)cc2C)c2sccc2n1 | ? | 4.6µM* | -80* | 9.2µM* | / | ?
CCOC(=O)[C@]12CCC=C1N(CCC1=CCCCC1)C(=O)[C@H](CC(=O)NCc1ccc(OC)c(OC)c1)C2 | 9% | ? | -7 | -29% | / | 14%
CCCCS(=O)Cc1ccccc1 (configuration not stated) | 6% | 6% | -4 | 3% | -3% | 12%
O=C(C[n+]1cc(-c2ccc(Br)cc2)n2c1CCCCC2)c1ccccc1 | -19% | ? | -56* | 16µM* | -10% | 3%
C[C@H](CO)N1C[C@H](C)[C@H](CN(C)C(=O)C2CC2)OCc2cnnn2CCCC1=O | 3% | -4% | 4 | 7% | / | 12%
SMILES | HT1080 IDH1KD tx | DT40 TDP1 CPT | IL-1B inflam inh | DT40 TDP1 no CPT | ELG1 DNA repair | HT1080NT lethal
Cc1ccc(-n2sc3ccccc3c2=O)cc1S(=O)(=O)N1CCCCC1 | ? | 2.3µM* | -106* | 2.9µM* | -3% | ?
Cc1ccc(S(=O)(=O)N2CCN(C(=O)CSC3CCCC3)CC2)c(C)c1 | -2% | 0% | -7 | -15% | 21µM* | 0%
O=C(Cn1c(=O)nc(-c2ccccc2)c2ccccc21)NCc1ccc(F)cc1 | / | 12% | / | -5% | / | /
CC1CCCN(C(=S)Nc2ccc(Nc3ccccc3)cc2)C1 (configuration not stated) | -12% | 10µM* | -86* | 9.2µM* | ? | -24%
Cc1ccc(/C=N/NC(=O)c2ccccc2OCc2cccc(Br)c2)o1 | -2% | 6.5µM* | -99* | 7.3µM* | ? | -30%
O=C(O)c1ccccc1C(=O)Nc1ccc(-n2ccc(C(F)(F)F)n2)cc1 | 2% | 0% | 6 | -11% | -3% | 8%
C[C@H](NC(=O)c1ccc(Cl)cc1)C(=O)OCn1nnc2ccccc2c1=O | -4% | ? | 3 | -24% | 14% | -3%
COc1ccc(-c2[nH]nc3nc(-c4cc(Br)ccc4OC)cc(C(=O)O)c23)cc1 | / | 1% | / | -3% | / | /
COc1ccc(-n2c(C(C)n3nc(C)c([N+](=O)[O-])c3C)n[nH]c2=S)cc1 (configuration not stated) | -2% | -6% | 1 | -1% | ? | 3%
CCOC(=O)c1sc(NC(=O)c2cccs2)cc1C | ? | ? | ? | ? | ? | -26%
CC(C)(C)OC(=O)NCc1ccc(NC(=O)c2nc[nH]c2C(=O)N[C@@H](Cc2ccccc2)C(=O)OCc2ccccc2)cc1 | ? | ? | -65* | ? | ? | ?
CCC(=O)N(Cc1cc(=O)[nH]c2ccccc12)c1ccc(C)cc1 | -14% | -29% | 1 | -28% | ? | -11%
CCN(CC(=O)Nc1c(F)cccc1F)C(=O)CSCc1ccc(C)cc1 | 7% | ? | 2 | ? | / | 0%
CC(=O)Nc1ccc(CN(C)c2c(C)nc3ccc(C(=O)N4CCN(c5ccccc5)CC4)cn23)cc1 | -5% | 23µM* | 31 | ? | / | -3%
COc1cc(/C=C/C(=O)N2CCCc3ccccc32)cc(OC)c1OC | 4% | ? | 18 | ? | 8.2µM* | 12%
